# Measurements: PubChem BioAssay AID686979 (National Center for Advancing Translational Sciences (NCATS), 2013)
# Among all 420,000 compounds or so, about 50,000 (12%) were called active. Not shown: some 26% with an inconclusive outcome. Many of the other results were omitted from the sample, so actives are more common in it than they were. A number with no mark means an inactive call. Calls follow the shape of the dose curve; as a rule, active = well fitted inhibition curve with a large enough effect; inconclusive = small, poorly fitted or top-dose-only effect; inactive = flat fitted curve, though single readings scatter.
# Test: qHTS for Inhibitors of human tyrosyl-DNA phosphodiesterase 1 (TDP1): qHTS in cells in presence of CPT; also: nearly all actives have a fitted effect of over 55% in size
# Conditions: chicken DT40 Tdp1-/-;hTDP1 cells + 20 nM CPT, ATP luminescence, 48 h; series mostly up to 46.2 µM; activity change, negative = growth inhibition: at the top concentration
# Source text: Human tyrosyl-DNA phosphodiesterase 1 (TDP1) is a novel repair gene, and we propose to use it as a new target for anticancer drug development. TDP1 is not an essential protein, but under treatment with topoisomerase I poison (camptothecin: CPT), TDP1 works as a critical factor for cell survival. To directly identify novel TDP1 inhibitors active in a cellular environment, we have knocked-out the Tdp1 gene in chicken DT40 cells (Tdp1-/-) and generated a complemented counterpart cells that contains a stable transfection of the human TDP1 gene (Tdp1-/-;hTDP1 cells). For the primary screen, Tdp1-/-;hTDP1 cells will be exposed to small molecules in the presence or absence of CPT, and their growth kinetics will be evaluated after 48 hours by measuring ATP activity. […] The hit compounds will then be evaluated in the presence or absence of CPT using Tdp1-/- cells. […] In tertiary assays, biochemical gel-based assays will be used to assess whether the hit compounds specifically target TDP1. To this end, we have screened this cell line against the MLSMR in two primary screens. In one screen we add CPT and in the other we screen in the absence of CPT; this AID represents the screen where CPT was present. NIH Chemical Genomics Center [NCGC] NIH Molecular Libraries Probe Centers Network [MLPCN] MLPCN Grant: MH095538 Assay Submitter (PI): Yves Pommier, NCI
# DT40-hTDP1 cells with 20 nM Camptothecin (add 20 microL of 1 mM CPT stock in 1 L of cell culture medium) were dispensed at 400 cells/5microL/well in tissue culture treated 1536-well white wall/solid bottom assay plates (Greiner Bio-One North America, NC, U.S.A.) using a Multidrop Combi 8 channel dispenser (Thermo Fisher, Waltham, MA, USA). 23 nL compounds and controls were transferred using the pin tool (Kalypsys, San Diego, CA, USA) to the assay plates. The assay plates were then incubated at 37 masculineC for a minimum 48 hr. Three microL of Cell Titer Glo solution was added to the plates and incubated at RT in dark for 30 min. Luminescence was read using ViewLux (Perkin Elmer) with 1 sec exposure slow speed, high gain and 2x binning.
# % is scaled to controls: 0 for no effect and ±100 for the full control effect; potency is read from the fitted curve at half-maximal effect.
SMILES,"activity change, negative = growth inhibition [%]",Potency
Oc1ccc(N=Cc2c(O)ccc3ccccc23)cc1,-23.8,–
COC(=O)[C@H]1[C@H]2C[C@H]3c4[nH]c5ccccc5c4CCN3C[C@@H]2CC[C@@H]1O,-1.82,–
CC(=O)Nc1ccc(S(=O)(=O)N(C)c2ccc(OCC(=O)OCC(=O)N3CCCCC3)cc2)cc1,5.25,–
CC1CN(/C=C/C(=O)C(F)(F)F)CC(C)O1 (stereo unspecified),-1.96,–
O=C1Nc2c(Br)cc(Br)cc2C1(O)N1CCOCC1 (stereo unspecified),–,5.17 µM (active)
O=C(NCCCc1ccccc1)c1cc(COc2c(F)cccc2F)on1,-17.7,–
O=[N+]([O-])c1ccc2[nH]c3c(c2c1)CCCC3O (stereo unspecified),2.97,–
Cc1ccc(C(=O)NCCSc2c(C)[nH]c3ccccc23)cc1C,–,18.4 µM (active)
COC1=NC2=NCCN2C(OC)=N1,-6.99,–
O=C(Nc1nnc(SCc2c(Cl)cccc2Cl)s1)c1cccc([N+](=O)[O-])c1,-2.24,–
CC(=O)NC(CC(=O)Nc1nc(-c2ccccc2)c(C(C)=O)s1)c1ccccc1 (stereo unspecified),-14.9,–
CNS(=O)(=O)c1cccc(C(=O)NCC2CCCCC2)c1,-6.28,–
COc1ccc(C2OC(=O)CC2C(=O)NC(C)C)cc1 (stereo unspecified),-2.88,–
COc1ccc(CC(=O)NC(C)CCc2ccccc2)cc1 (stereo unspecified),0.105,–
O=S(=O)(c1ccccc1)c1nc(Cc2ccccc2)oc1N1CCOCC1,1.8,–
CC(OC(=O)c1ccc2ccccc2n1)C(=O)c1ccccc1 (stereo unspecified),-20.7,–
CCOc1ccc2nc(Nc3nc4ccc(NC(C)=O)cc4s3)sc2c1,–,18.4 µM (active)
Cc1ccccc1NC(=O)C1CCCN(C(=O)NCc2ccccc2)C1 (stereo unspecified),-21,–
CC(C)c1ccc(NC(=O)C2CCN(c3nc(-c4ccc(C(C)C)cc4)no3)CC2)cc1,–,13 µM (active)
CC(=O)Oc1cccc(C(=O)Nc2ccccc2NC(=O)c2cccc(OC(C)=O)c2)c1,-13.8,–
Cc1cc(C)cc(NC(=O)N(C)Cc2ccccc2)c1,-0.4,–
COc1ccccc1-c1cc(C(F)(F)F)nc(S(=O)(=O)CCCC(=O)Nc2cc(C)ccc2O)n1,-25.6,–

SMILES,"activity change, negative = growth inhibition [%]",Potency
c1ccc(CNc2ncnc3[nH]ncc23)cc1,–,20.6 µM (active)
Cc1cc(C)cc(NC(=O)CSc2nc3nccnc3c(=O)n2CCc2c[nH]c3ccccc23)c1,–,14.6 µM (active)
CC(C)CC(=O)NCC(c1ccc2c(c1)OCO2)N1CCN(c2ccc(F)cc2)CC1 (stereo unspecified),–,16.4 µM (active)
O=C(CSCc1ccccc1)Nc1ccccc1,20.1,–
Cc1ccc(CNC(=O)COC(=O)C2CCC2)cc1,-1.47,–
CCOC(=O)c1ccc(NC(=O)CNC(=O)c2ccco2)cc1,-0.879,–
Cc1cc(C)nc(-n2nc(C)cc2NC(=O)c2ccc(F)cc2F)n1,–,4.11 µM (active)
CC(C)Cc1cc(C(=O)NCCc2ccccc2)no1,-26.4,–
COc1ccc(NC(=S)NC2CCS(=O)(=O)C2)cc1 (stereo unspecified),1.76,–
O=C(CNC(=O)c1ccccc1Br)NNC(=O)c1cccs1,-1.12,–
COc1ccc(C(=O)Nc2cccc(/C=C(/CCC(=O)O)c3nc4ccccc4s3)c2)cc1,-26.9,–
CCOCCCN1C(=O)CN(C2CCCCC2)C(=O)C1c1ccc(OCC)c(OC)c1 (stereo unspecified),-15.8,–
Cc1cccc(C)c1NC(=O)CSc1nc2c([nH]1)c(=O)n(C)c(=O)n2C,-0.0789,–
COc1ccccc1OCc1ccc(C(=O)N2CCN(C)CC2)o1,7.63,–
Cc1ccc2nc(COc3ccc(NC(=O)COc4ccccc4F)cc3)cc(=O)n2c1,–,inactive
CC1=C(C(=O)OC2CCCCC2)C(c2ccccc2F)NC(=O)N1 (stereo unspecified),-0.323,–
CCN1CCN(CC(=O)c2cc(OC)c(OC)c(OC)c2)CC1,-1.2,–
CN(C(=O)CSc1nc2ccccc2n1Cc1ccccc1C#N)c1ccccc1,–,14.6 µM (active)
O=C(CN1CCN(C(=O)c2ccco2)CC1)Nc1ccc(Cl)c(C(F)(F)F)c1,–,23.1 µM (active)
Cc1cc2cc3c(N)[nH]nc3nc2cc1C,1.04,–
O=C(CN1CCOCC1)Nc1cccc([N+](=O)[O-])c1,–,inactive
CCOC(=O)N1CCc2c(sc3c2c(=O)n(Cc2ccccc2)c(=O)n3CC(=O)Nc2cccc(C)c2)C1,-5.93,–

SMILES,"activity change, negative = growth inhibition [%]",Potency
CCOc1ccc(NC(=O)c2cc(C)nc3ccccc23)cc1,9.45,–
Cc1ccccc1NC(=O)Cc1nc(COC(=O)CNC(=O)c2ccc(Cl)cc2Cl)cs1,-6.01,–
Fc1ccc(COc2ccc(-c3nnco3)cc2)cc1,-5.2,–
O=C(NC(Cc1ccc(O)cc1)C(=O)O)/C(=C/c1ccccc1)NC(=O)c1ccccc1 (stereo unspecified),-11.8,–
COc1ccc(C(=O)N(C)Cc2ccc(OC)c(OC)c2OC)cc1S(=O)(=O)N1CCOCC1,-1.37,–
CCc1nnc(NC(=O)/C=C/c2ccc(C)o2)s1,0.648,–
Cc1cccc(-c2nnc(SCC(=O)O)n2Cc2ccccc2)c1,2.29,–
CN(Cc1ccccc1)C(=O)c1cn(C)c2ccc(S(=O)(=O)N(C)C3CCCCC3)cc2c1=O,-20,–
COc1ccc(C#Cc2c(-c3ccc(OC)cc3)oc3ccc(-c4ccc5c(c4)OCO5)cc23)cc1,-1.98,–
Cc1cc(C)cc(NC(=O)Cc2csc(C)n2)c1,10,–
CCN(C(=O)C1CCCN(c2nc(-c3ccc(OC)cc3)no2)C1)c1ccc(OC)cc1 (stereo unspecified),–,16.4 µM (active)
CC(C)(C)C1C/C(=C/c2ccco2)C(=O)/C(=C/c2ccco2)C1 (stereo unspecified),–,23.1 µM (active)
CCn1c(NC(=O)c2ccccc2)c(-c2cccs2)c(=O)c2ccccc21,–,20.6 µM (active)
Cc1ccc(C(=O)NCC(=O)O)cc1S(=O)(=O)N1CCCCC1,12.1,–
CC1CC(C)CN(C/C=C/c2ccccc2[N+](=O)[O-])C1 (stereo unspecified),-20.7,–
O=C(CN1C(=O)NC2(CCCCCCC2)C1=O)NCc1ccc(F)cc1,–,16.4 µM (active)
COc1ccc(C2C(C(C)=O)=C(O)C(=O)N2CCc2c[nH]c3ccccc23)cc1 (stereo unspecified),-10.4,–
CCOC(=O)Cn1c(-c2cccnc2Cl)nc2ccccc21,0.835,–
Cc1ccc(Cl)cc1N1CCN(C(=O)c2cn(C)c3ccc(S(=O)(=O)N(C)C4CCCCC4)cc3c2=O)CC1,-28.2,–
Cc1ccc(S(=O)(=O)N2CC(C)N(S(C)(=O)=O)C2)cc1 (stereo unspecified),7.03,–
Cc1nnnn1/C(=C\c1ccccc1)C(=O)OCC(=O)N1CC2(C)CC1CC(C)(C)C2 (stereo unspecified),–,13 µM (active)
CCOC(=O)N1CCC(N(CCOC)C(=O)Nc2ccc(C)c(C)c2)CC1,-22.5,–

SMILES,"activity change, negative = growth inhibition [%]",Potency
C=CCNC(=S)N1CCN(CCN=Cc2c(C)[nH]n(-c3ccc([N+](=O)[O-])cc3)c2=O)CC1,7.48,–
CNc1cnc(-c2cc(OC)c(OC)c(OC)c2)cn1,8.84,–
CCCCN1CC(CO)Oc2cccc(F)c2S1(=O)=O (stereo unspecified),-0.718,–
Cc1nnc(SC(C(=O)c2ccccc2)c2ccccc2)[nH]c1=O (stereo unspecified),-0.428,–
CC(C(=O)N1CCN(c2ccccc2F)CC1)c1ccc([N+](=O)[O-])cc1 (stereo unspecified),-25.5,–
C[C@@H]1CN([C@H](C)CO)S(=O)(=O)c2ccc(C#C[C@@H](C)O)cc2O[C@@H]1CN(C)Cc1ccc(-c2ccccc2)cc1,–,11.6 µM (active)
Cc1cccc(OCC(=O)Nc2ccccc2F)c1,-10.9,–
CCOc1ccccc1-c1nc(CN2CCC(C(=O)N3CCOCC3)CC2)c(C)o1,3.81,–
CCOC(=O)c1cc2cc3ccccc3cc2oc1=O,1.87,–
COc1ccc(Cl)cc1-n1c(CCC(=O)O)ccc1-c1ccc(C)cc1,-20.6,–
O=C(O)CSc1c2c(nc3cc(C(=O)Nc4cccc(C(F)(F)F)c4)ccc13)CCCC2,-7,–
Cc1cc(C(=O)NC2CCCc3c2cnn3-c2cccc(C)c2C)c(C)o1 (stereo unspecified),–,13 µM (active)
CCc1cc2c(SCC(=O)Nc3ncc(Cl)c(C)c3Cl)ncnc2s1,-29.6,–
COc1cc(NC(=O)COc2ccccc2Cl)ccc1NC(=O)C(C)C,-20,–
O=C(NCc1ccccc1)C1c2ccccc2OCC(=O)N1C1CC1 (stereo unspecified),-1.85,–
Cc1ccc(/C=C/C(=O)OCC(=O)Nc2cccnc2Cl)cc1,5.25,–
CCc1noc(C)c1C(=O)N1CCN(S(=O)(=O)c2cccc(C(F)(F)F)c2)CC1,0.576,–
O=C(NCc1ccccc1)C(c1ccco1)N(C(=O)c1csnn1)c1ccccc1F (stereo unspecified),-13,–
CN(Cc1c(F)cccc1Cl)C(=O)COC(=O)Cn1cnc2ccccc2c1=O,6.46,–
CN1c2ccc(C=O)c3c(C=O)ccc(c23)N(C)C1(C)C,–,20.6 µM (active)
Cc1ccc(SCC(=O)Nc2ccc3oc(-c4ccccc4C)nc3c2)cc1,-26,–
COC(=O)C(C)Sc1nc2c(c(=O)n(C)c(=O)n2C)n1Cc1cccc(C)c1 (stereo unspecified),-18.2,–

SMILES,"activity change, negative = growth inhibition [%]",Potency
CC(C)NC(=O)N1CCC2(CC1)CCN(C(=O)c1cccn1C)CC2,3.36,–
CCOC(=O)[C@H]1[C@H]2COc3ccc(Br)cc3[C@@H]2N2C(=O)CN(C)C(=O)[C@@]12C,-17.3,–
Oc1ccc(/C=N/NC2=NCCCCC2)c(O)c1,1.13,–
O=C1[C@@H](c2ccccc2)[C@@H](c2ccccc2)N1c1cccnc1,–,16.4 µM (active)
Cc1cc2c(C)nc(N/N=C/c3ccccc3)nc2o1,0.913,–
COC(=O)c1ccc(COc2ccc(/C=N/NC(=O)C(=O)Nc3ccc(OC)cc3)cc2OC)o1,-8.05,–
CC(C)NC(=S)Nc1cccc2cnccc12,0.573,–
Nc1cc(N)nc(SCc2cccc(F)c2)n1,1.43,–
O=C(CN1CCN(c2ncc(C(F)(F)F)cc2Cl)CC1)Nc1ccc2c(c1)OCO2,-13.8,–
COC(=O)c1ccc(NCC(=O)c2ccccc2)cc1,-1.26,–
COc1ccc(N2C(=O)C(Cc3ccccc3)NC2=S)cc1 (stereo unspecified),31.4,–
O=c1oc2ccccc2cc1-c1csc(Nc2ccc(O)cc2)n1,–,9.2 µM (active)
O=C(Nc1cccnc1)c1cc(Cl)ccc1Cl,-4.97,–
CCn1c(SCC(=O)c2ccc(Cl)s2)nnc1-c1cccs1,-29.9,–
Cc1oc2c(c1C(=O)Nc1ccc(F)c(F)c1)C1=NCCN1C=N2,-15,–
CCOc1ccc(NC(=O)CC2C(=O)N(c3cccc(OC)c3)C(=O)N2C2CCCCC2)cc1 (stereo unspecified),-29,–
CCOC(=O)CSc1nc(C)cc2c1C(=O)OC2,1.09,–
CC(=O)NCCNC(=O)c1cc(-c2cccc3ccccc23)nc2ccccc12,-3.86,–
